# Measurements as given in PubChem BioAssay (NCI).
# This is part of a sample that, as a whole, favours compounds with a hit. Of some 83,000 tested, about 20% had one in any assay.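 How to read the values: 0–100, growth inhibition (40 = 60% inhibited); 0, no net growth; -100 to 0, cell death (-40 = 40% of starting cells died; -100 = all dead).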 A number with no mark means an inactive call. Calls of active or inactive are those of the source. How the source made its calls: active means growth percent below 10; inactive means the rest.
# Tested on: MDA-MB-468 breast
# Assay: NCI-60 one-dose screen, 48 h (100 = growth as untreated, 0 = no growth, -100 = all killed)
# Conditions: 10 µM unless noted
row,Structure (SMILES),growth
1,COc1ccc(C(=O)c2no[n+]([O-])c2C(=O)c2ccc(OC)cc2)cc1,-88.4% (active)
2,CC[C@@H](c1ccc(O)c(O)c1)[C@@H](CC)c1ccc(O)c(O)c1,53.1%
3,CC[C@H](Nc1nc(N)nc(C)c1C#N)c1nc2cccc(NCCCCCC(=O)NO)c2c(=O)n1-c1ccccc1,11.7%
4,O=C1Nc2ccccc2/C1=C\c1nc(-c2ccccc2)n2ccccc12,-1.63% (active)
5,O=C(/C=C/C12c3ccccc3C(c3ccccc31)C1C(=O)NC(=O)C12)c1ccc(I)cc1 (configuration not stated),51.2%
6,Cc1nc2sc(C(=O)Nc3ccccc3)c(N)c2cc1C(O)c1ccccc1 (configuration not stated),3.45% (active)
7,CCc1nc2ccc(Cc3ccc(C(=O)NO)cc3)cc2c(=O)n1CCc1ccccc1,-65.1% (active)
8,C#CC[C@@H]1C[C@]2(C)[C@H]3CC[C@@H]4[C@H]5C(C(=C)C)CC[C@]5(C(=O)NCCN(CCN)CCN)CC[C@@]4(C)[C@]3(C)CC[C@H]2C(C)(C)[C@H]1OC(C)=O (some centres not stated),-25.4% (active)
9,CN1CCN(C(=O)[C@]23CCC(C)(C)C[C@@H]2C2=CC[C@@H]4[C@@]5(C)Cc6c([nH]c7ccccc67)C(C)(C)[C@@H]5CC[C@@]4(C)[C@]2(C)CC3)CC1,98%
10,CN(/C(N)=N/N=C/c1c2ccccc2cc2ccccc12)C1CCCCC1,4.88% (active)
11,CCn1cc(C(=O)O)c(=O)c2cc(F)c(N3CCN(S(=O)(=O)c4c(C)cc(C)cc4C)CC3)cc21,80.3%
12,CCOc1ccccc1/C=N\N=C(N/N=C/c1ccccc1OCC)N/N=C/c1ccccc1OCC,-30.4% (active)
